# This is a sample that favours compounds with a hit; in the whole collection about 4.3% have one here.
# GLP-1R agonist: qHTS of GLP-1 Receptor Agonists; Glucagon-like peptide 1 receptor (Homo sapiens), P43220; HEK293 GLP-1R CRE-luciferase, luminescence, 4-6 h; cells express a hypersensitive GLP-1R form; Potency, µM (series often up to 45.6 µM), without a hit: at the highest dose activation, hits mostly activators; 380,000 compounds, 0.007% hits; AID 624172, 2012; note: potency is the fitted concentration of half-maximal effect; % of control where 0% means no effect
# Target sequence (P43220 whole entry, looked up): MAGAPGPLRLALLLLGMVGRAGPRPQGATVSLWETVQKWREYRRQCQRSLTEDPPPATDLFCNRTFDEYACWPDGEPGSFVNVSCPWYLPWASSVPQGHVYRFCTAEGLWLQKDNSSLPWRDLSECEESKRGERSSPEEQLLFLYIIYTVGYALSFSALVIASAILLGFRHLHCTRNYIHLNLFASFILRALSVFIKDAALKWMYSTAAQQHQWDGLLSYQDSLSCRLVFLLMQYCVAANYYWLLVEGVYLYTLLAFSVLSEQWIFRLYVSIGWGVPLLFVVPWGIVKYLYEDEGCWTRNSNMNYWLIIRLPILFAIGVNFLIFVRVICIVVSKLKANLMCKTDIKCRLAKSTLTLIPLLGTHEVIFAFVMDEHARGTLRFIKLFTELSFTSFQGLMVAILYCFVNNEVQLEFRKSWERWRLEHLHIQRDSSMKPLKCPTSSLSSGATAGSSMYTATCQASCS
# D3 ag: qHTS of D3 Dopamine Receptor Agonist: qHTS | 410,000 compounds, 0.58% hits | D(3) dopamine receptor (Homo sapiens), P35462 | max activation, % | D3R DiscoveRx beta-arrestin cells, luminescence, 90 min | AID 652048, 2013; in the data active = max activation above about 30%; note: 0% is about no effect
#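 Cells at 1500/well, incubated overnight, then treated with pinned compounds (dopamine as control) for 90 min at 37 degrees C. DiscoveRx reagent added for 30 - 60 minutes at room temperature; luminescence read.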
# GLP1R inv ag: qHTS of GLP-1 Receptor Inverse Agonists (Inhibition Mode). Glucagon-like peptide 1 receptor (Homo sapiens), P43220. HEK293 GLP-1R CRE-luciferase, luminescence, 24 h; GLP-1R form is constitutively active. Potency, µM (top dose mostly 38.3 µM), for inactives: at the top dose activity change, negative = inhibition, most hits filed as inhibitors. 410,000 compounds, 1.6% hits; note: potency is the fitted concentration of half-maximal effect; % is set by controls: 0 for no effect and ±100 for the full control effect; nearly all actives have a fitted effect of over 55% in size
#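 Seeding at 200 cells/uL, 12 h culture, 24 hr compound treatment, then luciferase reagent and a luminescence read; cells are HEK293 stably expressing a constitutively active GLP-1R plus cAMP-responsive luciferase.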
# DRD3 antagonist: qHTS of D3 Dopamine Receptor Antagonist: qHTS; D(3) dopamine receptor (Homo sapiens), P35462; D3R cells, DiscoveRx beta-arrestin luminescence, antagonist mode; stronger effect = lower value; max response, negative = inhibition, %; 360,000 compounds, 2.5% hits; AID 652054, 2013; in the data active = max response below about -50%; inconclusive = no clear call, values can overlap the other calls; note: % is set by controls: 0 for no effect and ±100 for the full control effect
#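 Cells plated overnight at 1500 cells/well, then exposed to library compounds with dopamine controls for 90 minutes at 37 degrees C. DiscoveRx reagent added for 30–60 minutes at room temperature; luminescence read, quantitative HTS format.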
# * hit, by the source's call; ? = inconclusive; . = no result given. Unless noted, calls come from the whole dose curve; as a rule, active = well fitted curve in the direction sought with a large enough effect; inconclusive = small, poorly fitted or top-dose-only effect, or another doubt; inactive = no such curve, though single readings can be large; an effect the other way counts as inactive or inconclusive.
SMILES,GLP-1R agonist,D3 ag,GLP1R inv ag,DRD3 antagonist
CCN(CC)CCNC(=O)CCc1c(C)nc2c(c(C)nn2-c2ccc(C)cc2)c1C,0%,-10,1.6µM*,-50*
COC(=O)c1sc(S(=O)(=O)N2CCN(c3ccccc3F)CC2)c(C(=O)OC)c1C,21%,-2,11µM*,-5
O=C(NCCN1CCCC1)c1ccccc1Cl,-5%,-20,7%,-15
CC(C)CNC(=O)C1=CC(c2ccc3c(c2)OCO3)=NS(=O)(=O)N1C,.,0,3%,.
COc1ccc([C@H]2CC(=O)C=C(c3cc4ccccc4s3)C2)cc1OC,24%,32*,-17%,51
Cc1ccc(NC(=S)NCc2ccc3[nH]c4c(c3c2)CCCC4)cc1,11%,-5,13µM*,-12
CCNC(=O)C1(C)CCN1C(=O)CCc1cccc(Cl)c1 (stereo not given),0%,-8,-25%,?
CC(=O)O[C@H]1[C@@H](O)[C@H](O)[C@H](Oc2c(O)c(C)c3c4c2[C@@H](C)CC[C@@H]4[C@@H](C)C[C@H]3C=C(C)C)O[C@H]1C,-2%,30*,11µM*,96
O=C(OCCCN1CCCC1)C1(c2ccccc2)CCCC1,-7%,-1,-17%,-54*
COc1ccc(C(=O)Nc2cc(C)on2)c(OC)c1,6%,13,12%,1
Cc1cc2nc3c(nc2cc1C)C1(C(=O)O)CCC3(C)C1(C)C (stereo not given),-3%,0,-2%,13
COc1ccc(NC(=O)CCN2CCN(c3ccc(F)cc3)CC2)cc1,5%,8,-2%,-98*
CN1/C(=C\C=C(/C#N)C(=O)Nc2ccc(Cl)cc2)C(C)(C)c2ccccc21,3%,7,20%,24
COc1ccc(C2=CC(=O)C[C@H](c3ccc(OC)c(OC)c3)C2)cc1,11%,15,44%,17
CC1(c2nnc(-c3ccccc3)o2)CC(c2ccc(Cl)cc2)=NO1 (stereo not given),8%,43*,?,46
O[C@@H]1C[C@H](c2ccc(Cl)cc2)N(CC2CCCCC2)C[C@H]1n1cc(C2CC2)nn1,-5%,-3,-4%,-22
CCOC(=O)c1c(C)oc2nc(C)nc(NCCc3ccc(OCC)cc3)c12,.,11,-14%,.
CC(=O)c1c(N2CCN(c3ccccc3)CC2)nc(=S)n(-c2ccccc2)c1C,1%,-11,-15%,-53*
COc1ccc(OC)c2sc(N(CCN(C)C)C(=O)/C=C/c3cccs3)nc12,14%,-20,?,-20
CCOC(=O)c1nc2sc3c(c2c(=O)n1C(C)C(=O)OCC)CCCC3 (stereo not given),26%,1,1.3µM*,30
Cc1cccc(N(CC(=O)NCCSCc2ccccc2)S(=O)(=O)c2ccccc2)c1C,-8%,1,?,.
CC(C)C[C@H]1CN([C@@H](Cc2ccc(O)cc2)CN2CCCC2CN2C(=S)NC[C@@H]2Cc2ccccc2)C(=S)N1CC1CCCCC1 (stereo not given in full),-2%,-13,?,-51*
COc1ccc(C(=O)NC(C)C2CC3CCC2C3)c(OC)c1 (stereo not given),-1%,2,10µM*,23
CC1(C)CC(NC(=O)N2c3ccccc3Sc3ccccc32)CC(C)(C)N1,1%,14,5µM*,5
CCc1c(C)nc2cc(-c3cc(OC)cc(OC)c3)nn2c1N1CCCC1,7%,31*,?,10
SMILES,GLP-1R agonist,D3 ag,GLP1R inv ag,DRD3 antagonist
O=C(Nc1ccc(F)cc1)C(Cc1ccccc1)n1cccc1 (stereo not given),12%,-12,13µM*,-10
CCS(=O)(=O)N1CCc2cc(C(=O)Nc3ccc(OC)cc3OC)ccc21,.,0,1%,.
COC(=O)c1cc(-c2ccc(C)cc2)c2c(=O)n(C)c(=O)n(C)c2n1,.,5,0%,.
Cc1ccc2c(CC(=O)Nc3ccc(S(=O)(=O)N4CCCCC4C)cc3)coc2c1C (stereo not given),.,1,?,.
Cc1cc(Cl)ccc1Oc1ncc(CN2CCN(c3ccccc3)CC2)s1,5%,25,?,27
COc1cccc(-n2c(=O)c3sc4ccccc4c3n(CC(=O)Nc3ccc(F)cc3F)c2=O)c1,-2%,-8,6%,.
CCOC(=O)c1cc(C)n(Cc2cccc(OC)c2OC)c1C,2%,-3,4µM*,-1
